In the library only some 4.7% were active in any assay of this set; here they are far more common.
TRHR enhancer: qHTS for Small Molecule Agonists and Allosteric Enhancers of Human TRH Receptor: Primary Screen for Enhancers | Thyrotropin-releasing hormone receptor (Homo sapiens), P34981 | TRHR cells, fluo-8 calcium fluorescence, EC20 TRH enhancement | enhancement, % at 2 µM | hit rate 0.66% among 360,000 | AID 493056, 2011; in the data active = enhancement above about 30%; also: 0% is about no effect
Target sequence (P34981 whole entry, looked up): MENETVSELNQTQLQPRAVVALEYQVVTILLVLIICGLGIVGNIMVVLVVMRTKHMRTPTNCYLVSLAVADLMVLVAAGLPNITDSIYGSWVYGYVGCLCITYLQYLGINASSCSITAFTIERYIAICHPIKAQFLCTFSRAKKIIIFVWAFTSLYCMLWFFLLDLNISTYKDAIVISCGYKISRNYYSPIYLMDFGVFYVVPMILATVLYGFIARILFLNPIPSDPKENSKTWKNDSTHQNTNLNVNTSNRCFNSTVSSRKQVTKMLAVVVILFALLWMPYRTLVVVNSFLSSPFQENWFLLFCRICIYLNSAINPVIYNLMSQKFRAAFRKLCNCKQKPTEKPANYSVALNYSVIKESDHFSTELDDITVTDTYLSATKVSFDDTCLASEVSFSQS
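Enhancer read-out: after compound pinning and an initial kinetic agonist-mode read, an EC20 of TRH (10 nM final) was injected and fluo-8 calcium signal (Ex 480/Em 530) followed at 1 s/cycle for 100 cycles in TRHR-expressing cells.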
D1 potentiator: Potentiators of Human D1 Dopamine Receptor: qHTS. hit rate 0.036% among 360,000. AID 504651, 2011. D(1A) dopamine receptor (Homo sapiens), P21728. potentiation, % at 10 µM. HEK293 TREx D1 cells, calcium flux, dopamine EC20 potentiation; in the data active = potentiation above about 30%; also: 0% is about no effect
TRHR agonist: qHTS for Small Molecule Agonists and Allosteric Enhancers of Human TRH Receptor: Primary Screen for Agonists | hit rate 0.18% among 360,000 | TRHR cells, calcium flux fluo-8, FDSS agonist mode | activation, % at 2 µM | AID 493084, 2011; also: 0% is about no effect
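In this calcium-flux screen, cells bearing human TRHR are dye-loaded with fluo-8, baselined for 10 cycles, then exposed to library compounds; positive kinetic calcium responses during the agonist phase mark hits, with TRH as control.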
D1 ag: Allosteric Agonists of the Human D1 Dopamine Receptor: qHTS | D(1A) dopamine receptor (Homo sapiens), P21728 | HEK293 T-REx D1 cells, calcium flux, agonist mode | activation, % at 2 µM | hit rate 1% among 360,000 | AID 504660, 2011; also: 0% is about no effect
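Inducible HEK293 T-REx D1 cells, force-coupled to calcium signalling, were plated at 4000 cells/well with tetracycline and held overnight at 30 C. After no-wash calcium dye loading, compound-evoked calcium rise over 180 s flagged agonists.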
D1 antag: Antagonist of Human D 1 Dopamine Receptor: qHTS | activity change, negative = inhibition, % at 10 µM | AID 504652, 2011 | HEK293 TREx D1 cells, calcium flux, dopamine EC80; hits give low values | D(1A) dopamine receptor (Homo sapiens), P21728 | hit rate 3.2% among 360,000; in the data active = activity change below about -30%; also: % is scaled to controls: 0 for no effect and ±100 for the full control effect
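Allosteric or orthosteric antagonism assessed as attenuation of the calcium response to EC80 dopamine, added 180 s after compound, in induced HEK293 Trex D1 cells loaded with no-wash calcium dye.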
* hit, by the source's call; . = no result given. Rule as the data show it, unless noted: active = activation above about 30%; inactive = the rest.

SMILES	TRHR enhancer	D1 potentiator	TRHR agonist	D1 ag	D1 antag
O=C(CCn1c(=O)c2cccn2c2cccnc21)Nc1ccccc1Br	15	-3	0	0	-3
O=C(c1ccco1)N1CCN(CC(O)COc2ccc3oc4ccccc4c3c2)CC1 (centres undefined)	-5	-9	1	23	-35*
COc1ccc(Cc2nnc(NC(=O)CSc3ccccc3)s2)cc1OC	-2	0	0	10	56
CCC(C(=O)Nc1ccccc1OC)n1nc(C)c2sc3ccccc3c2c1=O (centres undefined)	-4	-1	0	25	12
Cc1cc(C(C)(C)CC(C)(C)C)ccc1OCCOCC[N+](C)(C)Cc1ccccc1	-4	-1	0	101*	8
Cc1c(O)ccc(/C(Cc2ccc3ccccc3n2)=N\O)c1O	3	-6	0	21	-31*
O=[N+]([O-])c1cc(Br)c2nsnc2c1N1CCOCC1	-3	-7	14	1	-45*
Cc1ccc(S(=O)(=O)N(C)c2ccc3sc(C)nc3c2)cc1	38*	-7	-1	6	1
CCOc1ccc(C2N(c3ccc(OC)cc3)C(=O)C3CCCN32)cc1OC (centres undefined)	-16	.	0	1	5
CC(=Nc1ccc(C)cc1)c1sc2ccccc2c1O	-6	-8	19	61*	-22
COC(=O)c1ccc(N2CCN(C)CC2)c(NC(=O)c2ccc(Br)o2)c1	2	-8	0	4	-13
CCOc1ccc(S(=O)(=O)N(CC(=O)N2CCC(C(N)=O)CC2)c2ccc(F)cc2)cc1	-4	-4	0	-1	-8
Cc1ccc(Cl)cc1N1CCN(S(=O)(=O)c2ccc3[nH]c(=O)ccc3c2)CC1	1	-15	-1	1	-89*
Cc1ccc(C(=O)CSC2=C(C#N)C(c3ccco3)C3=C(CCCC3=O)N2)cc1 (centres undefined)	-2	-6	0	4	-37*
CCn1c(SCC(=O)Nc2nc3ccccc3s2)nnc1-c1ccc(Br)cc1	0	-4	0	2	-8
CN1CCN(c2ccc(Cl)cc2NC(=O)CN2C(=O)NC(C)(c3ccccc3)C2=O)CC1 (centres undefined)	-5	-3	0	-1	-10
O=C(NCc1ccccc1)c1cc2ccc(O)cc2oc1=O	-1	-6	2	5	-9
Cc1ccc(-n2c(=O)c3sccc3n(CC(=O)NC3CCCC3)c2=O)cc1	-1	.	-1	3	12
CN(CC(=O)Nc1ccc(N2CCOCC2)cc1)C(=O)c1cc(F)c(F)cc1Cl	-1	-7	0	0	-42*
N#Cc1cccc(NC(=O)c2ccccc2C(=O)O)c1	-1	-2	1	3	0
COc1ccc(CCNC(=O)c2ccc3c(Cl)c4c(nc3c2)CCCC4)cc1OC	3	3	0	1	-5
COc1ccc(S(=O)(=O)NC2CC2)cc1Cl	7	-3	0	0	-5
Cc1cc(C(=O)N2CC=C(c3ccccc3)CC2)c2ccccc2n1	0	-3	0	2	-41*
CC(=O)NC(=S)Nc1ccc(S(=O)(=O)N(C)Cc2ccccc2)cc1	13	-8	-1	19	-31*
Cc1ccc(S(=O)(=O)N/N=C/c2c[nH]c3ccccc23)cc1	4	-8	0	9	-49*
SMILES	TRHR enhancer	D1 potentiator	TRHR agonist	D1 ag	D1 antag
COC(=O)c1cc(Br)c(=O)n(CCN2CCCC2)c1	-6	-8	1	2	-7
CCC1SC(CC)C(=O)N(CC(=O)NCc2ccc(F)cc2)C1=O (centres undefined)	-2	2	0	6	0
CCN(CC)c1ccc2cc(-c3nc(-c4cccs4)no3)c(=O)oc2c1	13	-4	124*	278*	-28
CCOC(=O)c1ccc(NS(=O)(=O)c2cc(Br)cc3c2N(C(C)=O)C(C)C3)cc1 (centres undefined)	-8	-1	0	3	3
CC(=O)c1cccc(NC(=S)NC(=O)c2ccc(C)cc2Cl)c1	-4	0	0	6	-19
CC1CCN(C(=O)c2cc(-c3ccc4c(c3)OCO4)on2)CC1	6	6	-2	3	-33*
CCNC(=S)Nc1cc(OC)c(NC(=O)c2ccco2)cc1OC	0	0	0	2	-5
CCc1nc(SCC(=O)Nc2ccnc3ccccc23)n[nH]1	-2	-3	0	12	-46*
CCOc1ccc(NC(=S)N(CCCN2CCCC2)Cc2cccn2Cc2ccc(Cl)cc2)cc1	-8	-14	1	4	-48*
CCOc1ccc(N(CC(=O)NCCOc2ccc(C)cc2)S(=O)(=O)c2ccccc2)cc1	13	12	1	54*	-38*
Cc1ccc(S(=O)(=O)N2CCOC2CNC(=O)C(=O)NCCN(C)C)cc1 (centres undefined)	37*	7	1	1	10
COc1ccccc1OCCNC(=O)C(CCSC)NC(=O)c1ccccc1Cl (centres undefined)	5	0	0	3	-21
CC(C)CC(=O)Nc1ccccc1OCc1cc(=O)n2ccccc2n1	-5	-2	0	0	9
Cc1coc2cc3oc(=O)c(CCC(=O)NCC(=O)O)c(C)c3cc12	-2	1	0	2	5
CCCn1c2ccccc2c2cnn(CC(=O)N3CCCC(C)C3)c(=O)c21 (centres undefined)	6	0	0	0	-3
Cc1oc2ccc(O)c(CN(C)Cc3ccccc3)c2c1C(=O)Nc1cccc(C(F)(F)F)c1	3	-3	-1	1	8
O=C1COc2ccc3ccccc3c21	-3	-2	0	1	-4
O=C(COC(=O)c1n[nH]c2ccccc12)NCCc1ccc(Cl)cc1	3	.	-1	20	-30*
CCOC(=O)c1cccc(NC(=O)NCCc2c(C)nn(C)c2C)c1	0	-1	-1	2	4
Cc1ccc(C)c(N2CCN(CCCNC(=O)Cn3cc4c(n3)CCCCC4)CC2)c1	-11	-5	3	33*	-12
CCOC(=O)CC1=C(C#N)C(c2cccnc2)C(C(=O)OCC)=C(N)O1 (centres undefined)	1	0	0	3	1
Brc1ccc(CN2C3=NCCCN3c3ccccc32)cc1	-3	-10	-1	30*	-11

Compound activity deposited in PubChem BioAssay by National Center for Advancing Translational Sciences (NCATS).
